# Laboratory results reported in PMC5540273 (PLoS ONE, 2017).
# Columns and labels:
# Settings in all cases: concentration: 1 μM, replicates: in singlicate; n = 1
# MAP3K15 = tested on: MAP3K15
# MAP3K1 = tested on: MAP3K1
# MAP3K2 = tested on: MAP3K2
# MAP3K3 = tested on: MAP3K3
# MAP3K4 = tested on: MAP3K4
# MAP4K2 = tested on: MAP4K2
# MAP4K3 = tested on: MAP4K3
# MAP4K4 = tested on: MAP4K4
# MAP4K5 = tested on: MAP4K5
# MAPKAPK2 = tested on: MAPKAPK2
# 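Also: KINOMEscan kinase panel screen.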
SMILES,%Inh (MAP3K15),%Inh (MAP3K1),%Inh (MAP3K2),%Inh (MAP3K3),%Inh (MAP3K4),%Inh (MAP4K2),%Inh (MAP4K3),%Inh (MAP4K4),%Inh (MAP4K5),%Inh (MAPKAPK2)
Cl.O=C(Nc1ccc(Oc2ccc3[nH]c(NC(=O)c4ccco4)nc3c2)cc1)Nc1cc(C(F)(F)F)ccc1F [GW683134],0%,27%,7%,0%,0%,0%,17%,24%,32%,93%
CC(C)(C)c1ccc(C(=O)Nc2cn3cc(-n4ccnc4)ccc3n2)cc1,68%,12%,17%,0%,15%,30%,0%,6%,0%,0%
CN(C)c1ncnc2nc[nH]c12 [SKF-31736],37%,11%,16%,0%,0%,0%,0%,0%,0%,0%
Cc1ccc(-c2ccc3occ(-c4ccc(S(C)=O)cc4)c3c2)nn1 (stereo not drawn),0%,0%,0%,0%,0%,0%,0%,0%,0%,0%
Fc1cc(Cl)ccc1Nc1ccnc2cc(-c3ccc(CN4CCOCC4)o3)ccc12 [GW560109],23%,38%,0%,0%,0%,0%,72%,25%,11%,7%
Cc1cc(-c2c(-c3ccc(F)cc3)ncn2CCCN2CCOCC2)nc(N)n1 [SB-222517],0%,24%,30%,0%,15%,0%,5%,0%,0%,0%
O=C(Nc1n[nH]c2cc(-c3cccs3)ccc12)C1CC1 [SB-731284],57%,52%,34%,44%,0%,9%,0%,13%,0%,0%
Cl.Cl.NCC(NC(=O)c1cc(-c2cccnc2)c(-c2ccnc3[nH]ccc23)s1)c1ccccc1 (stereo not drawn) [GSK1323434],0%,7%,3%,0%,0%,41%,0%,82%,0%,6%
COc1cc(Nc2ccnc3cc(-c4ccncc4)ccc23)cc(OC)c1OC.Cl [GW494610],7%,8%,25%,30%,0%,13%,0%,83%,55%,13%
Nc1cccc(-c2ccc3c(N)n[nH]c3c2)c1 [GSK2193613],0%,100%,0%,0%,4%,91.1%,1%,19%,0%,0%
Cc1cc(-c2ccnc(Nc3cccc(C#N)c3)n2)cc(C)c1O [GSK1440913],0%,22%,2%,1%,18%,30%,18%,76%,12%,0%
COc1cccc(NC(=O)NCCNc2ccnc(Nc3ccc(F)cc3)n2)c1 [GSK1379879],0%,1%,0%,0%,36%,0%,10%,0%,0%,20%
Cc1cccc(Nc2nc(NCCN)ncc2C(N)=O)c1 [GSK1292139],0%,4%,62%,31%,22%,98.4%,32%,83%,26%,2%
COc1ccc(C)c(Nc2ccnc(Nc3ccc(-c4cnc[nH]4)cc3)n2)c1.Cl [GW784041],0%,0%,0%,28%,18%,0%,6%,23%,19%,0%
COC(=O)Nc1nc2ccc(Oc3ccc(CC(=O)Nc4cc(C(F)(F)F)ccc4F)cc3)cc2[nH]1 [GW680903],0%,0%,0%,0%,8%,0%,0%,0%,0%,20%
CS(=O)(=O)c1cccc(CNc2nc(Nc3ccc4c(c3)CCC(=O)N4)ncc2C(F)(F)F)c1,0%,0%,62%,46%,81%,0%,0%,41%,0%,0%
CNc1nccc(-c2ccc3c(N)n[nH]c3c2)n1 [GSK2206003],0%,14%,0%,0%,0%,54%,0%,13%,0%,0%

SMILES,%Inh (MAP3K15),%Inh (MAP3K1),%Inh (MAP3K2),%Inh (MAP3K3),%Inh (MAP3K4),%Inh (MAP4K2),%Inh (MAP4K3),%Inh (MAP4K4),%Inh (MAP4K5),%Inh (MAPKAPK2)
CC(=O)Nc1cn2nc(Oc3cccc(NC(=O)c4cccc(C(F)(F)F)c4)c3)ccc2n1,0%,0%,0%,22%,19%,0%,91.7%,36%,90%,0%
O=C(O)C(F)(F)F.O=c1[nH]ccc2nc(N[C@@H]3CCNC3)nc(Nc3cc(Cl)cc(Cl)c3)c12 [GSK2188764],26%,24%,81%,78%,19%,99.9%,77%,94.1%,76%,31%
O=C(Nc1n[nH]c2nc(-c3ccccc3O)ccc12)C1CC1 [SB-711880],0%,0%,19%,4%,0%,0%,44%,58%,0%,0%
Cl.Cl.NC(CNC(=O)c1cc(Br)c(-c2ccnc3[nH]ccc23)s1)c1ccccc1 (stereo not drawn) [GSK1322949],16%,14%,27%,15%,3%,56%,20%,53%,4%,0%
O=C(Nc1n[nH]c2nc(-c3ccccc3)ccc12)C1CC1 [SB-708999],3%,17%,6%,0%,28%,0%,1%,53%,12%,4%
Cc1ccc(C)c(NC(=O)Nc2ccc(C)c(-c3ccc(C(=O)Nc4ccncc4)cc3)c2)c1 [GSK1398473],83%,9%,30%,0%,43%,0%,2%,9%,5%,5%
Cn1cc(-c2cnc(N)c3c(-c4ccc5c(c4)CCN5C(=O)Cc4ccccc4)csc23)cn1 [GSK2593074],35%,4%,75%,64%,82%,36%,97.6%,0%,98.8%,0%
CC(C)NCC(Cc1ccccc1)NC(=O)c1cc(Br)c(-c2ccnc3[nH]ccc23)s1.Cl.Cl (stereo not drawn) [GSK1383281],0%,0%,34%,0%,0%,0%,0%,27%,0%,0%
COC(=O)Nc1nc2cc(Oc3ccc(NC(=O)Nc4cccc(SC)c4)cc3)ccc2[nH]1.Cl [GW697999],0%,15%,1%,0%,0%,0%,0%,0%,0%,0%
CCNC(=O)/C=C/c1n[nH]c2cc(Sc3ccccc3C(=O)NC)ccc12,5%,38%,20%,30%,3%,30%,65%,39%,24%,12%
Cc1ccc(NC(=O)c2ccnc(N3CCCCC3)c2)cc1-c1ccc(C(=O)NCC2CC2)cc1 [GW775610],0%,0%,0%,0%,0%,0%,11%,0%,26%,12%
Cc1ccc(O)cc1Nc1ccnc2cc(-c3ccc(CN4CCCCC4)o3)ccc12 [GW557777],7%,67%,29%,7%,0%,29%,0%,2%,3%,0%
CN(C)CCOc1ccc(-c2cc(-c3ccc(Cl)c(O)c3)c(-c3ccncc3)[nH]2)cc1.Cl.Cl [SB-684387],50%,0%,0%,0%,17%,27%,0%,22%,3%,12%
CCn1c(-c2nonc2N)nc2c(-c3ccccc3)ncc(OCCCN)c21.O=C(O)C(F)(F)F.O=C(O)C(F)(F)F [GSK260205],0%,17%,98.2%,97.7%,6%,3%,0%,76%,5%,13%
Cn1cc(-c2ccc3c(c2)CCN3C(=O)Cc2cc(F)cc(F)c2F)c2c(N)ncnc21 [GSK2634140],7%,10%,87%,50%,80%,0%,78%,0%,81%,7%
COc1cccc(C2=C(Nc3cccc(O)c3)C(=O)NC2=O)c1 [SB-390771],0%,0%,12%,0%,38%,8%,0%,4%,0%,17%
